Source: PubChem BioAssay (Broad Institute)
BL2 CD40 inh: CD40 pathway inhibition in BL2 cells; inhibition, % at 10 µM; actives 0.94% (n = 83,000); BL2 NF-kB luciferase reporter, CD40L-induced, 4 h;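 active = mean inhibition of at least 50% with a set share of replicates also reaching that level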
Large screens that a line does not name were inactive; [ ] = remark or other dose. Shown is part of a subset that was picked to be rich in hits.

O=S(=O)(c1ccccc1)N1C[C@@H]2N[C@H](C1)C2c1ccc(/C=C/c2ccccc2)cc1 (some centres undefined)	none
CCC(=O)N1CC2(C1)[C@H](c1ccccc1)[C@H](CO)N2CC1CC1	none
COc1ccc2c3c([nH]c2c1)[C@@H](CO)N(C(=O)Nc1ccc(F)cc1)CC31CCN(S(=O)(=O)c2cn(C)cn2)CC1	none
C[C@H](CO)N1C[C@H](C)[C@H](CN(C)C(=O)c2ccncc2)OCCCC[C@H](C)Oc2ccc(NS(=O)(=O)c3cccs3)cc2C1=O	none
CC(C)NC(=O)N(C)C[C@H]1OCc2ccccc2-c2c(n(C)c3ccccc23)C(=O)N([C@@H](C)CO)C[C@@H]1C	none
C[C@@H]1CN([C@@H](C)CO)C(=O)c2c(c3ccccc3n2C)-c2ccccc2CO[C@H]1CN(C)Cc1ccc(C(=O)O)cc1	none
N#C[C@H]1[C@@H](c2ccccc2)[C@@H](CO)N1S(=O)(=O)c1ccc(-c2ccccc2)cc1	none
C[C@@H]1CN([C@H](C)CO)C(=O)c2cc(NS(=O)(=O)c3cccs3)ccc2O[C@@H](C)CCCCO[C@H]1CN(C)Cc1ccc(Cl)c(Cl)c1	BL2 CD40 inh 56[25 µM]
N#C[C@H]1[C@H](c2ccc(C#Cc3ccccc3F)cc2)[C@@H](CO)N1C(=O)C1CCCC1	BL2 CD40 inh 56
Cn1cnc(CCNC(=O)C[C@@H]2CC[C@@H]3[C@H](COC[C@H](O)CN3C(=O)Nc3ccc(C(F)(F)F)cc3)O2)c1	none
COc1ccccc1CNC(=O)C[C@@H]1C[C@@H]2c3cc(NC(=O)C4CCC4)ccc3O[C@@H]2[C@H](CO)O1	none
CCC(=O)N(C[C@@H]1N[C@H](CO)[C@@H]1c1ccc(C#C[C@@H](C)O)cc1)C1CCCCC1	none
CN(C)c1ccc(C=c2c3cc([N+](=O)[O-])ccc3n3c2cc(-c2ccccc2)[n+]3C)cc1	BL2 CD40 inh 91
O=C1N=C(N2CCOCC2)S/C1=C/c1ccc(-c2ccc(F)cc2)o1	none
C[C@@H]1CN([C@H](C)CO)C(=O)c2cc(NS(=O)(=O)c3cccs3)ccc2O[C@@H](C)CCCCO[C@@H]1CN(C)Cc1ccc(Cl)c(Cl)c1	none
O=C(C[C@H]1CC[C@H]2[C@@H](COC[C@H](O)CN2Cc2cc(F)ccc2F)O1)NCc1ccc(Oc2ccccc2)cc1	none
COc1cccc(-c2ccc([C@H]3[C@@H](CO)N4C(=O)CNC[C@@H]34)cc2)c1	none
Cc1ccc(-c2c(C#N)c(N)nc3c2CCCC3)o1	none
COc1cccc(CN2C[C@@H]3N[C@H](C2)C3c2ccc(-c3ccccc3OC)cc2)c1 (some centres undefined)	none
O=C1c2ccccc2C(=O)C1c1ccc2ccccc2n1	BL2 CD40 inh 52
N#C[C@@H]1[C@H](c2ccc(C#Cc3ccccc3F)cc2)[C@@H](CO)N1C(=O)c1cccnc1	BL2 CD40 inh 78[25 µM]
COc1ccc(S(=O)(=O)N(C)C[C@H]2Oc3ccc(NC(=O)Nc4ccc(C(F)(F)F)cc4)cc3C(=O)N([C@H](C)CO)C[C@@H]2C)cc1	none
CCOC(=O)c1c(C)[nH]c(C)c1C(=O)COC(=O)CNC(=O)C1CCCCC1	none
COc1cc(N(C)C)ccc1C=c1c2ccccc2n2c1cc(-c1ccccc1)[n+]2C	BL2 CD40 inh 101
CC1Cc2ccccc2N1C(=O)c1cnsn1 (centres undefined)	none
CC(=O)N(C)C[C@@H]1Oc2ncccc2C(=O)N(C)C[C@H]1C	none
COc1ccc2c3c([nH]c2c1)[C@@H](CO)N(CC1CC1)CC31CN(C(=O)NC2CCCC2)C1	none
CN(C)S(=O)(=O)c1ccc(NC(=O)Cn2ccsc2=N)cc1	none
COc1ccc(CN(CCC(c2ccccc2)c2ccc(OC(C)C)cc2)C(=O)CCl)cc1OC (centres undefined)	BL2 CD40 inh 44.5
N#C[C@H]1[C@H](c2ccc(C#CC3CCCCC3)cc2)[C@H](CO)N1C(=O)Nc1ccc(F)cc1	BL2 CD40 inh 51[25 µM]
Cc1ccc(/C=C2/CNC/C(=C\c3ccc(C)cc3)C2=O)cc1	BL2 CD40 inh 65[25 µM]
Cc1noc(C)c1NC(=O)N(C)C[C@@H]1OCCCC[C@@H](C)Oc2ccc(NC(=O)Nc3ccc(C(F)(F)F)cc3)cc2C(=O)N([C@H](C)CO)C[C@@H]1C	none
CCCNC(=O)[C@@H]1[C@@H](CO)[C@@H]2Cn3c(ccc(C4=CCCC4)c3=O)[C@@H]2N1C(=O)c1cnccn1	none
O=C(CN1C(=O)c2ccccc2S1(=O)=O)Nc1ccccn1	none
CO[C@@H]1CN(C)C(=O)c2ccc(NC(=O)C3CCC3)cc2OC[C@@H](C)N(Cc2nccs2)C[C@H]1C	none
CC(C)C(NC(=O)CN1C(=O)c2ccccc2S1(=O)=O)C(C)C	none
CN1c2ccc(-c3ccccc3F)cc2[C@H]2[C@H](CCN2S(=O)(=O)c2ccc(F)cc2)[C@H]1CO	none
C[C@H](CO)N1C[C@H](C)[C@@H](CN(C)Cc2ccc3c(c2)OCO3)Oc2ccc(NC(=O)Nc3ccc(C(F)(F)F)cc3)cc2C1=O	none
CCC(=O)Nc1cc(-c2nn(C)c(=O)c3ccccc23)ccc1N1CCCCC1	BL2 CD40 inh 48.4
CN1C(=O)c2cc(NC(=O)C3CC3)ccc2OC[C@@H]2O[C@@H](CC(=O)O)CC[C@H]21	none
Cc1ccc(C(=O)CCC(=O)Nc2ccc(C)cn2)cc1	none
C[C@@H]1CN(C)C(=O)Cc2cc(N)ccc2O[C@@H]1CN(C)C(=O)OC(C)(C)C	none
